Here are results for six compounds from ChEMBL document CHEMBL1961873, “Compounds: GSK PKIS; Assays: Nanosyn kinase panel” (2012).

For experiment [1], the target named is Tyrosine-protein kinase CSK (Homo sapiens) (UniProt P41240). As to conditions: at 1 µM.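 Also: each value is an averaged inhibition reading.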
Experiment [2] addresses T1, Discoidin domain-containing receptor 2 (Homo sapiens) (UniProt Q16832).
T1 sequence (whole entry): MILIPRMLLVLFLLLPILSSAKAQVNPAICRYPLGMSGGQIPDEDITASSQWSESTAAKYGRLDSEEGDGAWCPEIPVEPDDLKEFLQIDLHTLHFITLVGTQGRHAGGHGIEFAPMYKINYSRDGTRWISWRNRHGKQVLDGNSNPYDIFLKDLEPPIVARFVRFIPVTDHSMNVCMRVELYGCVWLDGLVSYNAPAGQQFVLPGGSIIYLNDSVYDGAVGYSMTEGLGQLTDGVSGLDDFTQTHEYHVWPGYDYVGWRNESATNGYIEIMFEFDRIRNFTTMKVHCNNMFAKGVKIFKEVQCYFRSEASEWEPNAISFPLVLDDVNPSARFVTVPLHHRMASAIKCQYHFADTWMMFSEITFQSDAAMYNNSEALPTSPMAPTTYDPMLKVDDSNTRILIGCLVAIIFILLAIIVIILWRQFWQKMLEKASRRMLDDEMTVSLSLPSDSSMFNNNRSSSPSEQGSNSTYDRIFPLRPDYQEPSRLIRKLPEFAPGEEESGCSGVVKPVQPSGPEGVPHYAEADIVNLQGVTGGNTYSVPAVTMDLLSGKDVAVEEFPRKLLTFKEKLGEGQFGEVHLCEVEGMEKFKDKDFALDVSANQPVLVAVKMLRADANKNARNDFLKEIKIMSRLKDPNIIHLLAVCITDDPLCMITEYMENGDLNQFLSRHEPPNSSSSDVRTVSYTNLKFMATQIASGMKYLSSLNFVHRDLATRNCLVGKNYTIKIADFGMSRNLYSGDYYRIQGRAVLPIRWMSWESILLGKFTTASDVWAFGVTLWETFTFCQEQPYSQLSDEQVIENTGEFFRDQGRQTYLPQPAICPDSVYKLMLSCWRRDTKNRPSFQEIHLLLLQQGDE
Conditions: at 0.1 µM.

For experiment [3], the target named is T1, Discoidin domain-containing receptor 2 (Homo sapiens). Conditions: at 1 µM.
Experiment [4] has as its target Epidermal growth factor receptor (Homo sapiens) (UniProt P00533). As to conditions: at 0.1 µM.
Experiment [5] shares this target. As to conditions: at 1 µM.
Experiment [6] deals with Epidermal growth factor receptor (Homo sapiens), P00533 [L858R]. As to conditions: at 0.1 µM.
Sequence of Epidermal growth factor receptor (Homo sapiens), P00533 [L858R] (P00533 whole entry L858R): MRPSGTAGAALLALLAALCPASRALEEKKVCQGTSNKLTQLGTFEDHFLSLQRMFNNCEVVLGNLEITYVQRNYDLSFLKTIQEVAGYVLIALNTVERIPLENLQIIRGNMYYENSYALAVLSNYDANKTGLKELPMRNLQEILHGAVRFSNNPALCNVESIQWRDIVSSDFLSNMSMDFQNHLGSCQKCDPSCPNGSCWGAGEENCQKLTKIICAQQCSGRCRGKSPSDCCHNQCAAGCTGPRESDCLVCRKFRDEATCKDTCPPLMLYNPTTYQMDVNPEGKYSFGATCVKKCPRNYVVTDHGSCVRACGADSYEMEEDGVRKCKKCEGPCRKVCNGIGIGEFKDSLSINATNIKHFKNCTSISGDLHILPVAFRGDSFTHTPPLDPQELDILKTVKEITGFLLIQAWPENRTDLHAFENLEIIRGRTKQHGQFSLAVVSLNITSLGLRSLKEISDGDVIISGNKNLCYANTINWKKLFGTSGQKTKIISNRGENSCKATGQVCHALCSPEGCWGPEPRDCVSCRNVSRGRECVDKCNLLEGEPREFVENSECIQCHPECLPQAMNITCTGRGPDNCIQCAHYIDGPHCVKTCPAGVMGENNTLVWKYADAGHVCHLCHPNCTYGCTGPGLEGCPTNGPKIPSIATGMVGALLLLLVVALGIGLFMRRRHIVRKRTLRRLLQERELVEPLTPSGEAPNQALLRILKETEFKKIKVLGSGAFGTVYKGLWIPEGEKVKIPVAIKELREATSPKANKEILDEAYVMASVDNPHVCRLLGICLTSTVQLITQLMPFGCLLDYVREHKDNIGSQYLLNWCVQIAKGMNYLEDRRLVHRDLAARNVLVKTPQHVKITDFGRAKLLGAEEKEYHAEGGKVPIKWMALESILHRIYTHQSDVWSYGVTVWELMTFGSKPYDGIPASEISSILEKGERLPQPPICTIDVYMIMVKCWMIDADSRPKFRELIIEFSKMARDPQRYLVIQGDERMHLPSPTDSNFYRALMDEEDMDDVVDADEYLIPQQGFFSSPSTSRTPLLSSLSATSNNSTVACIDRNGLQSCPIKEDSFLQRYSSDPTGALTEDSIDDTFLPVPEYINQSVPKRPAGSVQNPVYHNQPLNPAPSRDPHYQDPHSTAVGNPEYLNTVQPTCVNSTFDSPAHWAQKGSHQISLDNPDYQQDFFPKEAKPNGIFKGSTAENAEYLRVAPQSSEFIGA
The test system is the same in experiment [7]. Conditions: at 1 µM.
For experiment [8], the system named is Epidermal growth factor receptor (Homo sapiens), P00533 [L861Q]. As to conditions: at 0.1 µM.
For experiment [9] the test system is unchanged. Conditions: at 1 µM.
Experiment [10] has as its system Epidermal growth factor receptor (Homo sapiens), P00533 [T790M]. Conditions: at 0.1 µM.
The test system is the same in experiment [11]. Conditions: at 1 µM.
Experiment [12] has as its system Epidermal growth factor receptor (Homo sapiens), P00533 [L858R,T790M]. Conditions: at 0.1 µM.
For experiment [13] the test system is unchanged. Conditions: at 1 µM.
The target in experiment [14] is Ephrin type-A receptor 2 (Homo sapiens) (UniProt P29317). As to conditions: at 0.1 µM.
Experiment [15] shares this target. As to conditions: at 1 µM.
Experiment [16] addresses T2, Ephrin type-A receptor 3 (Homo sapiens) (UniProt P29320).
T2 sequence (whole entry): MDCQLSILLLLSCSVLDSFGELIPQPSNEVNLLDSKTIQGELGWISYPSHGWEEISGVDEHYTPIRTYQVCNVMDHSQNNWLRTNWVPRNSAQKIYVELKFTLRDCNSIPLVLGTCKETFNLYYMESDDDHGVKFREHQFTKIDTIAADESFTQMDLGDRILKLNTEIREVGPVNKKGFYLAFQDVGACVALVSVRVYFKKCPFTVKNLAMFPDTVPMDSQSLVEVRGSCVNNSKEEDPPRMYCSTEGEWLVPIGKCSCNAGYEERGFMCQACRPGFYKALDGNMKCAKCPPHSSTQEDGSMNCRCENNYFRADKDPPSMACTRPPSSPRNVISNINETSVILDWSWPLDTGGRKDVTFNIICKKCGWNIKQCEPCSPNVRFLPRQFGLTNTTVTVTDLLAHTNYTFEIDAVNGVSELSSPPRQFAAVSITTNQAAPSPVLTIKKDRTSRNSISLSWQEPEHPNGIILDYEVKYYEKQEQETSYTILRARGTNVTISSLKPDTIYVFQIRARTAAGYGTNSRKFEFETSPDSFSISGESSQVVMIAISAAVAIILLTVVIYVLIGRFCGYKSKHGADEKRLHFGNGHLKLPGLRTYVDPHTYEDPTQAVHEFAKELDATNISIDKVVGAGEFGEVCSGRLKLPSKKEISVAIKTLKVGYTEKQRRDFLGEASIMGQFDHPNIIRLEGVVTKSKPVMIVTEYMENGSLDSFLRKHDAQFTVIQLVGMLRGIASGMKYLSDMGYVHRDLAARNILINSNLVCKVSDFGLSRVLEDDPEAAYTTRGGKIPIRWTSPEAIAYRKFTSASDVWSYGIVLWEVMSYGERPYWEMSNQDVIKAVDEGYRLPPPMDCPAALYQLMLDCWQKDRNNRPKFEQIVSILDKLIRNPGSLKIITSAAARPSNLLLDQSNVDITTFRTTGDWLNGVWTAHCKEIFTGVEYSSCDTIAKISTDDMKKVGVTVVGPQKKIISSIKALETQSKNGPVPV
Conditions: at 0.1 µM.

For experiment [17], the target named is T2, Ephrin type-A receptor 3 (Homo sapiens). Conditions: at 1 µM.
The target in experiment [18] is Ephrin type-A receptor 4 (Homo sapiens) (UniProt P54764). Conditions: at 0.1 µM.
For experiment [19] the target is unchanged. As to conditions: at 1 µM.
Experiment [20] concerns the target T3, Ephrin type-B receptor 2 (Homo sapiens) (UniProt P29323).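 Also: reported as mean inhibition of EPHB2, from the GSK PKIS dataset.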
T3 sequence (whole entry): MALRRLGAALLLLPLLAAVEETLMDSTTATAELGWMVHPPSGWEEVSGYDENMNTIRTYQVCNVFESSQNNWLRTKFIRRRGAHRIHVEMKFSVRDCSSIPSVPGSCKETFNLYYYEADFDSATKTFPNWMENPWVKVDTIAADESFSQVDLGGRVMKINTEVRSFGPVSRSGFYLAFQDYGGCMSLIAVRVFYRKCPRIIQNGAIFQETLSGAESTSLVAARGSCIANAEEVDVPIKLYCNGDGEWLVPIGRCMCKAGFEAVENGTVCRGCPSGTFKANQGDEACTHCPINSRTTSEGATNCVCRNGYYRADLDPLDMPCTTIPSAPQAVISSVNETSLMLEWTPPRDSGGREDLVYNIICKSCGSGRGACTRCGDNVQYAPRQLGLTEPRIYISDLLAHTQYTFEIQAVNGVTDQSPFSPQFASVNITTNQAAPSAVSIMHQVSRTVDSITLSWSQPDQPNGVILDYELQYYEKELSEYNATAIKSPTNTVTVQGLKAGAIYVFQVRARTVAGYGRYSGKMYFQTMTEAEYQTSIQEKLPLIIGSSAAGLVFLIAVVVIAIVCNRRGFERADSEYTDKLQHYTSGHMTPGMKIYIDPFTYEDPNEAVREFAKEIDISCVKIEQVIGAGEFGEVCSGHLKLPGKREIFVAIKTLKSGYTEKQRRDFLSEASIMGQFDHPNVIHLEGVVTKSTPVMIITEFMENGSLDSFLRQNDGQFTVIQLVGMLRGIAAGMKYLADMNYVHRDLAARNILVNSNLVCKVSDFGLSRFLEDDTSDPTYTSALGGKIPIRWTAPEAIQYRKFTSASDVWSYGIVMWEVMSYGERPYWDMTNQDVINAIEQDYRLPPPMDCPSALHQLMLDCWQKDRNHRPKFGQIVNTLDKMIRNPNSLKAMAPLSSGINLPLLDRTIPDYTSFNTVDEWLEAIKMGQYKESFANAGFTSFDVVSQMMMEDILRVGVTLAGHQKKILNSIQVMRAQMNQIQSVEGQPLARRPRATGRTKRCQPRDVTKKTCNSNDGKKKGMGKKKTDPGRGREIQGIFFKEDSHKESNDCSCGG
As to conditions: at 0.1 µM.

Usually inhibition stands for the change of the read-out against control, counted positive when it falls.

Molecules are shown by their SMILES.

Sequence of Epidermal growth factor receptor (Homo sapiens), P00533 [L858R,T790M] (P00533 whole entry T790M/L858R, looked up): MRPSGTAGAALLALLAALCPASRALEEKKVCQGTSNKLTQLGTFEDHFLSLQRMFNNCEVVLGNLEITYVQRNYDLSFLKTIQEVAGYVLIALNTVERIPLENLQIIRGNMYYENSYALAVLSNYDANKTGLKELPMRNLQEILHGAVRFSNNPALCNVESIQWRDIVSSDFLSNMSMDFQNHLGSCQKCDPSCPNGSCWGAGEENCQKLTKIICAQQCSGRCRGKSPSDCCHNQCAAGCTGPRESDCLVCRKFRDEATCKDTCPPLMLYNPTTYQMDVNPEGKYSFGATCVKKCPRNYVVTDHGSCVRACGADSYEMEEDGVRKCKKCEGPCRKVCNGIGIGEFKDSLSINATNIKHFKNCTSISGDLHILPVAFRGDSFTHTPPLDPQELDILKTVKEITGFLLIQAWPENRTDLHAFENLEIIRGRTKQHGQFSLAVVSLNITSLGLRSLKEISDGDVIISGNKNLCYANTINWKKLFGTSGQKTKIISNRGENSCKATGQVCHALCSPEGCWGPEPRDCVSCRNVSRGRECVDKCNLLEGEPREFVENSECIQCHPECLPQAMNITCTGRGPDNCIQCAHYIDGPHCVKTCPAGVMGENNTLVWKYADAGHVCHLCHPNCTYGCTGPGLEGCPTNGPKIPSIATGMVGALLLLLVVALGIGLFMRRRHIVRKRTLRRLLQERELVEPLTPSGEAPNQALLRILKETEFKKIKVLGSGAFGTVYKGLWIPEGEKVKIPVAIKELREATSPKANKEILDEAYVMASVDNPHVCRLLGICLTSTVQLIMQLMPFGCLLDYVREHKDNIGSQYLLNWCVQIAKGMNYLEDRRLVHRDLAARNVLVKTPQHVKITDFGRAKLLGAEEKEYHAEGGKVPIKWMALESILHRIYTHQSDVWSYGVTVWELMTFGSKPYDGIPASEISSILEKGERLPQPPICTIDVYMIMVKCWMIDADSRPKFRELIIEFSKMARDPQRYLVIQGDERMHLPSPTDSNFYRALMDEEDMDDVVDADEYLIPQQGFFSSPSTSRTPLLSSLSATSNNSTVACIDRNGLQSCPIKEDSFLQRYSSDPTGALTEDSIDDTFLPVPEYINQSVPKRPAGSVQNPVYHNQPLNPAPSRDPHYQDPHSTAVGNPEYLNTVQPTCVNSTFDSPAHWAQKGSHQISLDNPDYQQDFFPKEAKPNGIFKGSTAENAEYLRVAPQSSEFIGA
Sequence of Epidermal growth factor receptor (Homo sapiens), P00533 [T790M] (P00533 whole entry T790M): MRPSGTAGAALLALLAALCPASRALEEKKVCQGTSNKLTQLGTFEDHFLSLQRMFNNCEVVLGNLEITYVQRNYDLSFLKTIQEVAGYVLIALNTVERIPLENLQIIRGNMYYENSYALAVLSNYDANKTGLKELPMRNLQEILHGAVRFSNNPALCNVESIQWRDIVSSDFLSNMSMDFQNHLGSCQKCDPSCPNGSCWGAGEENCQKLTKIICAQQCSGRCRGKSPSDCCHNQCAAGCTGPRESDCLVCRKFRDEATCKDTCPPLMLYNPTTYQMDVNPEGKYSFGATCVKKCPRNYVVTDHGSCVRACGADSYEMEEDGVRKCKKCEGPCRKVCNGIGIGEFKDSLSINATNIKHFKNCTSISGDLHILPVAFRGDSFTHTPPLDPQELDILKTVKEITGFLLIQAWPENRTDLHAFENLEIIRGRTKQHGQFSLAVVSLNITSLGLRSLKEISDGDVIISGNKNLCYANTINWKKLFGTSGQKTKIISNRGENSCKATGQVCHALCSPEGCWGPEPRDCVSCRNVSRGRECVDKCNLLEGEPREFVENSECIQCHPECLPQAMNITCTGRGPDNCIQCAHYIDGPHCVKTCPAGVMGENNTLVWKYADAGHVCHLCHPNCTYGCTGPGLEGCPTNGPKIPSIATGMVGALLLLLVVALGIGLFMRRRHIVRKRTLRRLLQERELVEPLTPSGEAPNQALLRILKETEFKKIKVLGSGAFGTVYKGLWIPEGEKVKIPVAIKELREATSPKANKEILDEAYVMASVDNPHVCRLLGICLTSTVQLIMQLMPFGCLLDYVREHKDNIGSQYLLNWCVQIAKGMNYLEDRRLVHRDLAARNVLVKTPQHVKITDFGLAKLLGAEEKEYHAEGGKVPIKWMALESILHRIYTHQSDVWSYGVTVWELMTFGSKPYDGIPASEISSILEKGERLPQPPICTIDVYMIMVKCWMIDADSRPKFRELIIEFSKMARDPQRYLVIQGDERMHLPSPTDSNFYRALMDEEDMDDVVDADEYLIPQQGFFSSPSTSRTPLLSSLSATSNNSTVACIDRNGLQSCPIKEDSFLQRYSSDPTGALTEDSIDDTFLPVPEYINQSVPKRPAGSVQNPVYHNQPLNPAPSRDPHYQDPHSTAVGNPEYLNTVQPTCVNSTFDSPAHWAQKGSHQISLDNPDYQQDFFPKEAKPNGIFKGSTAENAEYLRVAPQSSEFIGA
Sequence of Epidermal growth factor receptor (Homo sapiens) (P00533 whole entry): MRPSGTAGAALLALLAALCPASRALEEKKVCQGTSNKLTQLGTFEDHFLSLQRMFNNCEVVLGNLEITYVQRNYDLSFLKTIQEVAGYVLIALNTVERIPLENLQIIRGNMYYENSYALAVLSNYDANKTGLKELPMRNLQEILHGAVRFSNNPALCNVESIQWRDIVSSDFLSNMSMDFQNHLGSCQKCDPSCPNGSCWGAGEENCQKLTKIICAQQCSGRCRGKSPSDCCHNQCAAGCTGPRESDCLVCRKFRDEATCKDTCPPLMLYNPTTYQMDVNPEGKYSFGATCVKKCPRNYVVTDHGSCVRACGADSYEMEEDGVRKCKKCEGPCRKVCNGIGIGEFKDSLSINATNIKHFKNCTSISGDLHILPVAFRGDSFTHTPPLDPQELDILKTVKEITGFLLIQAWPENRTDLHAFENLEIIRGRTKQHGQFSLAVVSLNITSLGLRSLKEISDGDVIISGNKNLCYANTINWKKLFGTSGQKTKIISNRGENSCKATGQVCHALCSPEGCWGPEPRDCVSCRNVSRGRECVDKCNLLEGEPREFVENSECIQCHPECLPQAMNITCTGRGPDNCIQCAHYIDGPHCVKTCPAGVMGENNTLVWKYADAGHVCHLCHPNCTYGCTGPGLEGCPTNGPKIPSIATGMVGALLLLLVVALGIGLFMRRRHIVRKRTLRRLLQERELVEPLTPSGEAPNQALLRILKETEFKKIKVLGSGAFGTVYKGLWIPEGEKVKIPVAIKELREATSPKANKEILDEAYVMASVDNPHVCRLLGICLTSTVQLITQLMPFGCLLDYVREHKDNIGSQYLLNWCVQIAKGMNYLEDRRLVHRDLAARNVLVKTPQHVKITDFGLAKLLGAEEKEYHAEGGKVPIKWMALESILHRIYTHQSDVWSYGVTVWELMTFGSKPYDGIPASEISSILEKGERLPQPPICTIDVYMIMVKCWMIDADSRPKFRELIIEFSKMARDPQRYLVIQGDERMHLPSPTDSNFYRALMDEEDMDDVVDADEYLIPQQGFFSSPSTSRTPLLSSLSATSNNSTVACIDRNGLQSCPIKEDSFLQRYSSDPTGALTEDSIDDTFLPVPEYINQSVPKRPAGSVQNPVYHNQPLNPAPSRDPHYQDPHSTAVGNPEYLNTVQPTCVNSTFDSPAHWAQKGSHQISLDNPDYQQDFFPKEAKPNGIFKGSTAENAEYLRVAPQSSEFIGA

Take `Cc1ccc(C(=O)NC2CCC2)cc1-c1ccc(C(=O)NCC2CC2)cc1`: the inhibition was 0.62% in [1]; 0.33% in [2]; 1.1% in experiment [3]; 10.4% in experiment [4]; 7.15% in experiment [5]; 3.77% in [6]. Further, the inhibition in experiment [7] is 4.05%; in experiment [8] it was 4.21%; in experiment [9], 4.15%; in experiment [10], 1.73%; in experiment [11], -0.05%; in experiment [12], 0.49%. The inhibition in [13] stood at 1.53%; in experiment [14], 0.5%; in [15], 0.07%; in [16] it was 2.96%; in experiment [17] it was 4.24%; in experiment [18], 4.02%. Further, the inhibition is 0.68% in experiment [19] and 6.98% in [20].
Take `Nc1nccc(-c2c(-c3ccc(F)cc3)ncn2C2CCC(O)CC2)n1` (stereo not given): the inhibition in experiment [1] is -0.86%; in experiment [2], -0.26%; in experiment [3], 13.3%; in [4] it was 4.04%; in experiment [5], 35.7%; in experiment [6] it was 18.4%. The inhibition in experiment [7] was 76.8%; in experiment [8] it was 4.44%; in experiment [9] it was 33.2%; in experiment [10] it was -1.86%; in [11], 0.86%; in experiment [12], 1.94%. Further, the inhibition in experiment [13] is 15.4%; in [14], 0.36%; in [15] it was 2.11%; in experiment [16], -4.93%; in experiment [17] it was -1.48%; in experiment [18] it was -4.75%. Also, the inhibition in experiment [19] came to 14.5%; in experiment [20], 7.37%.
On to `CCc1cccc(CC)c1/C=C/c1cncc(C(=O)NC)c1`, for which the inhibition amounted to 0.54% in [1]; 1.3% in experiment [2]; 6.62% in experiment [3]; 3.24% in experiment [4]; 6.32% in experiment [5]; 4.88% in experiment [6]. In addition, the inhibition in [7] was 3.92%; in experiment [8], 1.32%; in experiment [9], 2.46%; in experiment [10] it was 2.4%; in [11], -0.11%; in [12], 1.59%. The inhibition in experiment [13] was determined as 4.31%; in experiment [14] it was 3.59%; in experiment [15], 2.3%; in [16] it was 2.96%; in experiment [17] it was 2.85%; in experiment [18], 5.38%. In addition, the values for the inhibition in experiment [19] and in experiment [20] were 5.6% and 7.22%, respectively.
For `CN(C)c1ccc2c(c1)/C(=C/Nc1ccc(S(N)(=O)=O)cc1)C(=O)N2`, the inhibition in experiment [1] is 0.76%; in experiment [2], 1.03%; in [3], 2.54%; in [4], 9.33%; in [5], 11.9%; in experiment [6], 1.25%. For the same compound, the inhibition is 5.83% in [7]; 1.24% in experiment [8]; 2.51% in [9]; 0.31% in experiment [10]; 0.66% in experiment [11]; 0.14% in [12]. Further, the inhibition in experiment [13] was 6.28%; in experiment [14] it was -2.54%; in experiment [15] it was -2.52%; in experiment [16], 2.63%; in experiment [17], 3.13%; in experiment [18] it was -0.17%. In addition, the inhibition stood at 1.13% in experiment [19] and 3.5% in experiment [20].
In the case of `COc1ccc2cc(-c3c(-c4ccncc4)nc(-c4ccc([S+](C)[O-])cc4C)n3C)ccc2c1` (stereo not given), the inhibition in experiment [1] was -1.23%; in experiment [2], -2.64%; in experiment [3] it was -4.31%; in [4], 2.02%; in experiment [5], 7.54%; in [6] it was -1.17%. Also, the inhibition is 5.96% in experiment [7]; -0.12% in experiment [8]; 9.44% in experiment [9]; -0.7% in experiment [10]; 0.13% in experiment [11]; -3% in experiment [12]. The inhibition was 3.5% in [13]; -1.85% in experiment [14]; -0.23% in [15]; -1.34% in [16]; -0.2% in experiment [17]; -0.17% in experiment [18]. The inhibition in [19] stood at 18.6%; in [20] it was 1.99%.
`Fc1ccc(-c2nc3n(c2-c2ccncc2)CCS3)cc1`: the inhibition turned out to be 4.61% in experiment [1]; 2.36% in experiment [2]; 4.83% in experiment [3]; 0.92% in experiment [4]; 3.39% in experiment [5]; 5.61% in [6]. In addition, the inhibition in experiment [7] amounted to 14.5%; in experiment [8], 2.5%; in [9], 1.57%; in [10], 1.65%; in experiment [11] it was 0.86%; in experiment [12], 1.02%. Moreover, the inhibition was 1.42% in [13]; -3.82% in [14]; -3.6% in [15]; -0.22% in experiment [16]; -0.79% in experiment [17]; 6.24% in experiment [18]. For the same compound, the inhibition came out at 3.74% in experiment [19] and 3.72% in experiment [20].
